# Reference: PubChem BioAssay
# “And” between values parts separate entries of the source, which are not always exact repeats. Identical values can stand only once. Inconclusive results are not listed. The source made the active and inactive calls.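 Rule for the calls, unless noted: active = normalized viability below 100% at a tested concentration; inactive = the rest.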
# What was measured:
# [1] = growth inhibition of DIPG glioma cells, dose response, cell-based, SU-DIPG-XVII, MIPE5.0, CellTiter-Glo, qHTS (AID 1347060; cut-off not given, nearly all actives have AC50 up to about 26 µM;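 for AC50: cells exposed to compound for 48 hours before viability readout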); conditions: SU-DIPG-XVII viability, CellTiter-Glo ATP luminescence
# [2] = growth inhibition of DIPG glioma cells, dose response, cell-based, SU-DIPG-XIII, MIPE4.0, CellTiter-Glo, qHTS (AID 1347061; cut-off not given, nearly all actives have AC50 up to about 37 µM;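 note: cells exposed to compound for 48 hours before readout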); conditions: SU-DIPG-XIII viability, CellTiter-Glo ATP luminescence
# [3] = growth inhibition of DIPG glioma cells, dose response, cell-based, JHH-DIPG-1, MIPE4.0, CellTiter-Glo, qHTS (AID 1347062; cut-off not given, nearly all actives have AC50 up to about 27 µM;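 for AC50: cells exposed to compound for two days before readout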); conditions: JHH-DIPG-1 viability, CellTiter-Glo ATP luminescence
# [4] = growth inhibition of DIPG glioma cells, dose response, cell-based, SU-DIPG-IV, MIPE4.0, CellTiter-Glo, qHTS (AID 1347063; cut-off not given, nearly all actives have AC50 up to about 30 µM;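 note: compound exposure lasted 48 hours before the viability readout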); conditions: SU-DIPG-IV viability, CellTiter-Glo ATP luminescence
# [5] = growth inhibition of DIPG glioma cells, dose response, cell-based, SU-DIPG-XIII, MIPE5.0, CellTiter-Glo, qHTS (AID 1347064; cut-off not given, nearly all actives have AC50 up to about 23 µM;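 for AC50: cells exposed to compound for 48 hours before the viability read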); conditions: SU-DIPG-XIII viability, CellTiter-Glo ATP luminescence
# [6] = viability loss in pontine glioma line – cell-based, SU-DIPG-XXV, MIPE5.0, CellTiter-Glo, qHTS, dose response (AID 1347065; cut-off not given, nearly all actives have AC50 up to about 26 µM;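 note: cells exposed to compound for 48 hours before ATP readout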); conditions: CellTiter-Glo ATP luminescence
# [7] = SU-DIPG-VI glioma cell viability, MIPE4.0 library, CellTiter-Glo luminescence, qHTS (AID 1347066; cut-off not given, nearly all actives have AC50 up to about 30 µM;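 note: cells exposed to compound for 48 hours before readout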); conditions: CellTiter-Glo ATP luminescence
# [8] = JHH-DIPG-1 glioma cell viability, MIPE5.0 library, CellTiter-Glo luminescence, qHTS (AID 1347067; cut-off not given, nearly all actives have AC50 up to about 26 µM;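 note: cells exposed to compound for 48 hours before readout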); conditions: JHH-DIPG-1 glioma viability, CellTiter-Glo ATP luminescence
# [9] = SU-DIPG-XXV glioma cell viability, MIPE5.0 library, qHTS (AID 1347068; cut-off not given, nearly all actives have IC50 up to about 30 µM;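 for IC50: cells exposed to compound for 48 hours before viability readout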)
# [10] = sensitizers of A549 cells to miR-34 induction, primary screen, imaging, A549 dox-inducible miR-34, nuclei and caspase counts (AID 1347080;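 active = compounds whose cell count with miR-34 switched on is under 0.7 times the count with it off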); conditions: A549 miR-34 inducible, Hoechst nuclei count, 48 h
# [11] = survival rescue of mitochondrial mutant cells in low glucose, primary screen, MELAS cybrids, Rieske KO mouse fibroblasts, CellTiter-Glo (AID 1508586;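 active = mean z-score across replicates of 1.96 or higher in either the MELAS or the Rieske mutant cell line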;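 note: z relative to plate mean and SD of compound and empty wells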)
# [12] = ovarian cancer cell viability with rucaparib, profiling panel, oncology-focused library, rucaparib conditional (AID 1508598); conditions: patient-derived ovarian cancer cells, CellTiter-Glo viability, 144 h, stronger effect = lower value
# [13] = stronger effect = lower value, cell number ratio, induced over uninduced
# [14] = measured here: relative caspase fold change +Dox/-Dox
# [15] = measured here: total cells with miR-34 induction, stronger effect = lower value
# [16] = measured here: total cells without miR-34 induction
# [17] = MELAS cybrid survival, CellTiter-Glo 48 h, stronger effect = higher value
# [18] = Rieske KO mouse fibroblast survival, CellTiter-Glo 72 h
structure (smiles),measurement,setting,value
COCCn1c2c([n+](Cc3cnccn3)c1C)C(=O)c1ccccc1C2=O,AC50,[1],0.00934 µM (active)
same,AC50,[2],0.0662 µM (active)
same,AC50,[3],0.0469 µM (active)
same,AC50,[4],0.0148 µM (active)
same,AC50,[5],0.00166 µM (active)
same,AC50,[6],0.0263 µM (active)
same,AC50,[7],0.0235 µM (active)
same,AC50,[8],0.105 µM (active)
same,IC50,[9],0.0295 µM (active)
same,fold change,[10]; [13],1.7 (inactive)
same,fold change,[10]; [14],0.996
same,cell count,[10]; [15],936
same,cell count,[10]; [16],551
same,z-score,[11]; [17],-0.74 (inactive)
same,z-score,[11]; [18],-2.86
same,viability,"[12]; at 0.000305 µM, OCI-C5x cells, with rucaparib 10 µM, 100% = cells with rucaparib alone",92.6% (active)
same,viability,"[12]; at 0.000305 µM, OCI-C5x cells, without rucaparib",88.5% (active)
same,viability,"[12]; at 0.000305 µM, OCI-P5x cells, with rucaparib 20 µM, 100% = cells with rucaparib alone",116% (inactive)
same,viability,"[12]; at 0.000305 µM, OCI-P5x cells, without rucaparib",108% (inactive)
same,viability,"[12]; at 0.00122 µM, OCI-C5x cells, with rucaparib 10 µM, 100% = cells with rucaparib alone",88.5% (active)
same,viability,"[12]; at 0.00122 µM, OCI-C5x cells, without rucaparib",93.8% (active)
same,viability,"[12]; at 0.00122 µM, OCI-P5x cells, with rucaparib 20 µM, 100% = cells with rucaparib alone",128% (inactive)
same,viability,"[12]; at 0.00122 µM, OCI-P5x cells, without rucaparib",99.4% (active)
same,viability,"[12]; at 0.00488 µM, OCI-C5x cells, with rucaparib 10 µM, 100% = cells with rucaparib alone",90.5% (active)
same,viability,"[12]; at 0.00488 µM, OCI-C5x cells, without rucaparib",91.8% (active)
same,viability,"[12]; at 0.00488 µM, OCI-P5x cells, with rucaparib 20 µM, 100% = cells with rucaparib alone",114% (inactive)
same,viability,"[12]; at 0.00488 µM, OCI-P5x cells, without rucaparib",49.6% (active)
same,viability,"[12]; at 0.0195 µM, OCI-C5x cells, with rucaparib 10 µM, 100% = cells with rucaparib alone",83% (active)
same,viability,"[12]; at 0.0195 µM, OCI-C5x cells, without rucaparib",14.6% (active)
same,viability,"[12]; at 0.0195 µM, OCI-P5x cells, with rucaparib 20 µM, 100% = cells with rucaparib alone",61.5% (active)
same,viability,"[12]; at 0.0195 µM, OCI-P5x cells, without rucaparib",8.64% (active)
same,viability,"[12]; at 0.0781 µM, OCI-C5x cells, with rucaparib 10 µM, 100% = cells with rucaparib alone",11% (active)
same,viability,"[12]; at 0.0781 µM, OCI-C5x cells, without rucaparib",3.7% (active)
same,viability,"[12]; at 0.0781 µM, OCI-P5x cells, with rucaparib 20 µM, 100% = cells with rucaparib alone",18.6% (active)
same,viability,"[12]; at 0.0781 µM, OCI-P5x cells, without rucaparib",1.55% (active)
same,viability,"[12]; at 0.313 µM, OCI-C5x cells, with rucaparib 10 µM, 100% = cells with rucaparib alone",3.83% (active)
same,viability,"[12]; at 0.313 µM, OCI-C5x cells, without rucaparib",2.36% (active)
same,viability,"[12]; at 0.313 µM, OCI-P5x cells, with rucaparib 20 µM, 100% = cells with rucaparib alone",1.82% (active)
same,viability,"[12]; at 0.313 µM, OCI-P5x cells, without rucaparib",0.757% (active)
same,viability,"[12]; at 1.25 µM, OCI-C5x cells, with rucaparib 10 µM, 100% = cells with rucaparib alone",2.25% (active)
same,viability,"[12]; at 1.25 µM, OCI-C5x cells, without rucaparib",1.76% (active)
same,viability,"[12]; at 1.25 µM, OCI-P5x cells, with rucaparib 20 µM, 100% = cells with rucaparib alone",1.09% (active)
same,viability,"[12]; at 1.25 µM, OCI-P5x cells, without rucaparib",0.567% (active)
same,viability,"[12]; at 5 µM, OCI-C5x cells, with rucaparib 10 µM, 100% = cells with rucaparib alone",0.969% (active)
same,viability,"[12]; at 5 µM, OCI-C5x cells, without rucaparib",1.42% (active)
same,viability,"[12]; at 5 µM, OCI-P5x cells, with rucaparib 20 µM, 100% = cells with rucaparib alone",0.522% (active)
same,viability,"[12]; at 5 µM, OCI-P5x cells, without rucaparib",0.371% (active)
NC(=O)c1ccc(N(C(N)=O)c2c(F)cccc2F)nc1-c1ccc(F)cc1F,outcome,[1],inactive
same,outcome,[2],inactive
same,outcome,[3],inactive
same,outcome,[4],inactive
same,outcome,[5],inactive
same,outcome,[6],inactive
same,outcome,[7],inactive
same,outcome,[8],inactive
same,outcome,[9],inactive
same,fold change,[10]; [13],0.9 (inactive)
same,fold change,[10]; [14],0.736
same,cell count,[10]; [15],9290
same,cell count,[10]; [16],10300
same,z-score,[11]; [17],-0.391 (inactive)
same,z-score,[11]; [18],-0.467
Cc1ccc(O)c(C(CCN(C(C)C)C(C)C)c2ccccc2)c1 (configuration not stated),outcome,[1],inactive
same,outcome,[2],inactive
same,outcome,[3],inactive
same,outcome,[4],inactive
same,outcome,[5],inactive
same,outcome,[6],inactive
same,outcome,[7],inactive
same,outcome,[8],inactive
same,outcome,[9],inactive
same,fold change,[10]; [13],0.945 (inactive) and 0.96 (inactive) and 0.87 (inactive)
same,fold change,[10]; [14],1.69 and 0.719 and 5.48
same,cell count,[10]; [15],8130 and 7320 and 11700
same,cell count,[10]; [16],8600 and 7630 and 13400
same,z-score,[11]; [17],-0.247 (inactive)
same,z-score,[11]; [18],-0.0904
